Assay results published in PubChem BioAssay (NCATS).
Active and inactive are the calls of the source. Calls come from the whole dose curve.

Target: Guanidinoacetate N-methyltransferase (Homo sapiens) (UniProt Q14353)
Experiment: Confirmatory Screen for Target Class Profiling of Small Molecule Inhibitors of Methyltransferases (AID 1745852); for activity change, negative = inhibition: % is set by controls: 0 for no effect and ±100 for the full control effect
Settings: MTase-Glo luminescence, SAH detection, recombinant enzyme; activity change, negative = inhibition: at 57.3 µM (top of the series) unless noted; series mostly up to 57.3 µM
Potency is the fitted concentration of half-maximal effect.

| Compound | activity change, negative = inhibition | Potency | outcome |
| --- | --- | --- | --- |
| CC(O)(CC(=O)O)CC(=O)OCc1ccc(O[C@@H]2O[C@H](CO)[C@@H](O)[C@H](O)[C@H]2O)cc1 (some centres not stated) | 2.07% [at 29.8 µM] | – | – |
| C[C@]12C[C@@H](O)[C@@H]3C[C@@]1(O[C@@H]1O[C@H](CO)[C@@H](O)[C@H](O)[C@H]1O)[C@]3(COC(=O)c1ccccc1)C(=O)O2 | 0.459% [at 29.8 µM] | – | – |
| Cc1cc(N(C)C)ccc1-c1nc2ccc(-c3nc4ccc(N5CCN(C)CC5)cc4[nH]3)cc2[nH]1 | 0% | – | – |
| COc1cc2c(NC3CCN(CC4CCCCC4)CC3)nc(N3CCCN(C(C)C)CC3)nc2cc1OCCCN1CCCCC1 | -0.195% | – | – |
| COc1cc(NC(=O)Nc2cccc(CNC(=O)O[C@H]3CCOC3)c2)ccc1-c1cnco1 | -0.888% | – | – |
| O=C(c1ccccc1)c1ccc2nc(NC(=O)c3csc(C4CCN(c5ncnc6ccsc56)CC4)n3)[nH]c2c1 | 0.0948% | – | – |
| CCCCc1nc2cc(/C=C/C(=O)NO)ccc2n1CCN(CC)CC | 4.34% | – | – |
| CC1=CC(=O)C2(OC3OC(C)C(O)C(OC(=O)/C=C/c4ccccc4)C3O)C=COC(OC3OC(CO)C(O)C(O)C3O)C12 (configuration not stated) | -2.18% [at 19.1 µM] | – | – |
| CN1CCN(C2CCC(n3cc(-c4ccc(Oc5ccccc5)cc4)c4c(N)ncnc43)CC2)CC1 (configuration not stated) | 0% | – | – |
| Cc1cc(O)c(-c2ccc([C@@H](C)CN(C)C)cc2)c2c1[nH]c(=O)c1sccc12 | -6.59% | – | – |
| COC(=O)C1=CO[C@@H](O[C@@H]2O[C@H](CO[C@@H]3O[C@H](COC(=O)/C=C/c4cc(OC)c(O)c(OC)c4)[C@@H](O)[C@H](O)[C@H]3O)[C@@H](O)[C@H](O)[C@H]2O)[C@@H]2C(CO)=CC[C@H]12 | -1.94% [at 19.1 µM] | – | – |
| CC1(C)CC[C@]2(C(=O)O[C@@H]3O[C@H](CO)[C@@H](O)[C@H](O)[C@H]3O)CC[C@]3(C)C(=CCC4[C@@]5(C)C[C@@H](O)[C@H](O)C(C)(C)C5CC[C@]43C)C2[C@@H]1O (some centres not stated) | -2.23% [at 19.1 µM] | – | – |
| CCOc1cc2ncc(C#N)c(Nc3ccc(F)c(Cl)c3)c2cc1NC(=O)/C=C/CN(C)C | – | 4.82 µM (active) | – |
| CC(C)CCC1(O)C(=O)C(C)(C)C(O[C@@H]2O[C@H](CO)[C@@H](O)[C@H](O)[C@H]2O)C(C)(C)C1O (some centres not stated) | -2.97% [at 29.8 µM] | – | – |
| COc1cc(N2CCC(N3CCN(C)CC3)CC2)ccc1Nc1ncc(Cl)c(-c2c[nH]c3ccccc23)n1 | – | 24.1 µM (active) | – |
| COc1cc2nc(N3CCCC3)nc(NCCCCCN3CCCC3)c2cc1OC | 0.888% | – | – |

| Compound | activity change, negative = inhibition | Potency | outcome |
| --- | --- | --- | --- |
| CCN(CC)CCN(Cc1ccc(-c2ccc(C(F)(F)F)cc2)cc1)C(=O)Cn1c(SCc2ccc(F)cc2)nc(=O)c2c1CCC2 | 0% | – | – |
| Oc1ccc(CNc2ccccc2F)c2cccnc12 | 2.39% | – | – |
| C=C(C(=O)O)[C@@H]1CC[C@@]2(C)CC[C@H](O)[C@@]2(C(C)=O)C1 | -6.04% | – | – |
| N#Cc1ccc(-c2cnc3[nH]cc(NC(=O)c4cccnc4)c3c2)cc1 | – | – | inactive |
| CC(C)=CCC(O)/C(C)=C/CO[C@@H]1O[C@H](CO)[C@@H](O)[C@H](O)[C@H]1O (some centres not stated) | 0% | – | – |
| C=C(C)C(=O)OC1CC2(C)OC(=CC2=O)C(=C)CC2OC(=O)C(COC)C12 (configuration not stated) | -5.17% | – | – |
| CN1CCN(C(=O)c2ccc3cc(CCNc4ncnc5ccc(C#N)cc45)ccc3c2)CC1 | -3.33% | – | – |
| C[C@@H](Oc1cc(-n2cnc3ccc(OC4CCN(C)CC4)cc32)sc1C(N)=O)c1ccccc1C(F)(F)F | – | 24.1 µM (active) | – |
| C=C1C(=O)OC2C1CCC(=C)C1CC(OC(C)=O)C(=C)C12 (configuration not stated) | -10.4% | – | – |
| CN(C)c1nc(NC2CCC(NCCc3ccc(Br)cc3OC(F)(F)F)CC2)nc2ccccc12 (configuration not stated) | -2.23% | – | – |
| CC(Oc1cc(-n2cnc3ccc(CN4CCN(C)CC4)cc32)sc1C(N)=O)c1ccccc1C(F)(F)F (configuration not stated) | – | 30.4 µM (active) | – |
| COc1ccc(CCO[C@@H]2O[C@H](CO[C@@H]3OC[C@H](O)[C@H](O)[C@H]3O)[C@@H](O)[C@H](O)[C@H]2O)cc1 | 2.09% [at 29.8 µM] | – | – |
| Cc1ccc([N+](=O)[O-])cc1S(=O)(=O)N(C)/N=C/c1cnc2ccc(Br)cn12 | – | 30.4 µM (active) | – |
| COC(=O)C1=CO[C@@H](O[C@@H]2O[C@H](CO)[C@@H](O)[C@H](O)[C@H]2O)[C@H]2[C@@H]1CC(OC)O[C@@H]2C (some centres not stated) | -2.71% [at 29.8 µM] | – | – |
| CCS(=O)(=O)N1CCN(c2ccc(Nc3ncc(C(N)=O)c(NC4CC4)n3)cc2)CC1 | 0% | – | – |

Target: Nicotinamide N-methyltransferase (Homo sapiens) (UniProt P40261)
Experiment: as above
Settings: MTase-Glo luminescence, SAH detection, recombinant enzyme; measured here: NNMT max response; stronger effect = lower value

Nicotinamide N-methyltransferase (Homo sapiens), sequence (P40261 whole entry, looked up): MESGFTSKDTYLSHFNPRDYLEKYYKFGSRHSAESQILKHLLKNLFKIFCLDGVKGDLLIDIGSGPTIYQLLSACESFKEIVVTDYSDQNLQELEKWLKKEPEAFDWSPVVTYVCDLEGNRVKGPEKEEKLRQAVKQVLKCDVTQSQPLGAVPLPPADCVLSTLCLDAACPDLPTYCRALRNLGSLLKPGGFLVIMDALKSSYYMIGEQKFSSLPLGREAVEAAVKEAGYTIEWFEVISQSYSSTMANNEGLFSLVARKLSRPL

| Compound | activity |
| --- | --- |
| CC(O)(CC(=O)O)CC(=O)OCc1ccc(O[C@@H]2O[C@H](CO)[C@@H](O)[C@H](O)[C@H]2O)cc1 (some centres not stated) | 1.65% |
| C[C@]12C[C@@H](O)[C@@H]3C[C@@]1(O[C@@H]1O[C@H](CO)[C@@H](O)[C@H](O)[C@H]1O)[C@]3(COC(=O)c1ccccc1)C(=O)O2 | 0% |
| Cc1cc(N(C)C)ccc1-c1nc2ccc(-c3nc4ccc(N5CCN(C)CC5)cc4[nH]3)cc2[nH]1 | -5.28% |
| COc1cc2c(NC3CCN(CC4CCCCC4)CC3)nc(N3CCCN(C(C)C)CC3)nc2cc1OCCCN1CCCCC1 | -18.7% |
| COc1cc(NC(=O)Nc2cccc(CNC(=O)O[C@H]3CCOC3)c2)ccc1-c1cnco1 | -9.19% |
| O=C(c1ccccc1)c1ccc2nc(NC(=O)c3csc(C4CCN(c5ncnc6ccsc56)CC4)n3)[nH]c2c1 | -42% |
| CCCCc1nc2cc(/C=C/C(=O)NO)ccc2n1CCN(CC)CC | -2.78% |
| CC1=CC(=O)C2(OC3OC(C)C(O)C(OC(=O)/C=C/c4ccccc4)C3O)C=COC(OC3OC(CO)C(O)C(O)C3O)C12 (configuration not stated) | -1.08% |
| CN1CCN(C2CCC(n3cc(-c4ccc(Oc5ccccc5)cc4)c4c(N)ncnc43)CC2)CC1 (configuration not stated) | -13.2% |
| Cc1cc(O)c(-c2ccc([C@@H](C)CN(C)C)cc2)c2c1[nH]c(=O)c1sccc12 | -64.6% |
| COC(=O)C1=CO[C@@H](O[C@@H]2O[C@H](CO[C@@H]3O[C@H](COC(=O)/C=C/c4cc(OC)c(O)c(OC)c4)[C@@H](O)[C@H](O)[C@H]3O)[C@@H](O)[C@H](O)[C@H]2O)[C@@H]2C(CO)=CC[C@H]12 | -1.52% |
| CC1(C)CC[C@]2(C(=O)O[C@@H]3O[C@H](CO)[C@@H](O)[C@H](O)[C@H]3O)CC[C@]3(C)C(=CCC4[C@@]5(C)C[C@@H](O)[C@H](O)C(C)(C)C5CC[C@]43C)C2[C@@H]1O (some centres not stated) | -0.101% |
| CCOc1cc2ncc(C#N)c(Nc3ccc(F)c(Cl)c3)c2cc1NC(=O)/C=C/CN(C)C | -82.7% |
| CC(C)CCC1(O)C(=O)C(C)(C)C(O[C@@H]2O[C@H](CO)[C@@H](O)[C@H](O)[C@H]2O)C(C)(C)C1O (some centres not stated) | -3.79% |
| COc1cc(N2CCC(N3CCN(C)CC3)CC2)ccc1Nc1ncc(Cl)c(-c2c[nH]c3ccccc23)n1 | -32.6% |
| COc1cc2nc(N3CCCC3)nc(NCCCCCN3CCCC3)c2cc1OC | -30.1% |

| Compound | activity |
| --- | --- |
| CCN(CC)CCN(Cc1ccc(-c2ccc(C(F)(F)F)cc2)cc1)C(=O)Cn1c(SCc2ccc(F)cc2)nc(=O)c2c1CCC2 | -45.6% |
| Oc1ccc(CNc2ccccc2F)c2cccnc12 | -0.361% |
| C=C(C(=O)O)[C@@H]1CC[C@@]2(C)CC[C@H](O)[C@@]2(C(C)=O)C1 | -3.52% |
| N#Cc1ccc(-c2cnc3[nH]cc(NC(=O)c4cccnc4)c3c2)cc1 | 2.51% |
| CC(C)=CCC(O)/C(C)=C/CO[C@@H]1O[C@H](CO)[C@@H](O)[C@H](O)[C@H]1O (some centres not stated) | 0% |
| C=C(C)C(=O)OC1CC2(C)OC(=CC2=O)C(=C)CC2OC(=O)C(COC)C12 (configuration not stated) | -5.26% |
| CN1CCN(C(=O)c2ccc3cc(CCNc4ncnc5ccc(C#N)cc45)ccc3c2)CC1 | -11.9% |
| C[C@@H](Oc1cc(-n2cnc3ccc(OC4CCN(C)CC4)cc32)sc1C(N)=O)c1ccccc1C(F)(F)F | -64.9% |
| C=C1C(=O)OC2C1CCC(=C)C1CC(OC(C)=O)C(=C)C12 (configuration not stated) | -9.15% |
| CN(C)c1nc(NC2CCC(NCCc3ccc(Br)cc3OC(F)(F)F)CC2)nc2ccccc12 (configuration not stated) | -85% |
| CC(Oc1cc(-n2cnc3ccc(CN4CCN(C)CC4)cc32)sc1C(N)=O)c1ccccc1C(F)(F)F (configuration not stated) | -27.1% |
| COc1ccc(CCO[C@@H]2O[C@H](CO[C@@H]3OC[C@H](O)[C@H](O)[C@H]3O)[C@@H](O)[C@H](O)[C@H]2O)cc1 | 1.01% |
| Cc1ccc([N+](=O)[O-])cc1S(=O)(=O)N(C)/N=C/c1cnc2ccc(Br)cn12 | -33.8% |
| COC(=O)C1=CO[C@@H](O[C@@H]2O[C@H](CO)[C@@H](O)[C@H](O)[C@H]2O)[C@H]2[C@@H]1CC(OC)O[C@@H]2C (some centres not stated) | -1.72% |
| CCS(=O)(=O)N1CCN(c2ccc(Nc3ncc(C(N)=O)c(NC4CC4)n3)cc2)CC1 | -70.8% |
